Sampled rows, rich in hits. Any-hit rate of the full collection: about 2.3%.
Mcl1-Noxa inh – Mcl-1/Noxa interaction inhibition; inhibition, % at 21.7 µM; TR-FRET Mcl-1/Noxa peptide binding, 2 h; actives 1.5% (n = 220,000);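 active = compounds that cut the protein-peptide binding signal by more than 50% relative to plate controls in a single-dose test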;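 also: His-tagged Mcl-1 with rhodamine Noxa BH3 peptide and terbium anti-His antibody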
Target sequence (Q07820 whole entry, looked up): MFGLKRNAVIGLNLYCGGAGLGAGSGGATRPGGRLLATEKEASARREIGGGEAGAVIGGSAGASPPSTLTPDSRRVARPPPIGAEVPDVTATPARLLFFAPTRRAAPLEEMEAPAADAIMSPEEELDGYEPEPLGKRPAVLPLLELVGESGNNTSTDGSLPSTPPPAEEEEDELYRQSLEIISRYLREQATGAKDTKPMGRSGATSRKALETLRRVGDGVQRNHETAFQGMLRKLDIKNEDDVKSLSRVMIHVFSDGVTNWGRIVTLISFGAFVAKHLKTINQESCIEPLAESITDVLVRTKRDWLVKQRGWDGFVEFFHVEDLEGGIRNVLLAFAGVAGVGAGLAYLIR
MCL1-BIM inh – inhibitors of human MCL1 binding to BIM-BH3 peptide; inhibition, % at 10.9 µM; Q07820; actives 0.68% (n = 320,000); GST-MCL1 / FITC-Bim-BH3 fluorescence polarization;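 active = inhibition above the mean inhibition of all tested compounds plus 3 SD, set per campaign, cut at about 40% in these data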;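 also: higher means more loss of mP so more displacement of Bim peptide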
GLD-1 TGE inh – GLD-1-TGE RNA interaction inhibition (C. elegans); Q17339; purified GLD-1 + fluorescein TGE RNA, fluorescence polarization; inhibition, % at 5.96 µM; actives 0.44% (n = 320,000);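 active = percent inhibition above a per-plate cutoff, the plate mean of test compounds plus 3 SD, cut at about 30% in these data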
BCLXL inh – inhibitors of human Bcl-xL | GST-Bcl-xL / FITC-Bim BH3 peptide fluorescence polarization | actives 0.7% (n = 320,000) | inhibition, % at 10.9 µM | AID 2129 | Q07817;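 active = inhibition above the mean of all tested compounds plus 3 SD, cutoff set per campaign, cut at about 30% in these data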;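 also: inhibitors lower millipolarization by displacing the labeled peptide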
Target sequence (Q07817 whole entry, looked up): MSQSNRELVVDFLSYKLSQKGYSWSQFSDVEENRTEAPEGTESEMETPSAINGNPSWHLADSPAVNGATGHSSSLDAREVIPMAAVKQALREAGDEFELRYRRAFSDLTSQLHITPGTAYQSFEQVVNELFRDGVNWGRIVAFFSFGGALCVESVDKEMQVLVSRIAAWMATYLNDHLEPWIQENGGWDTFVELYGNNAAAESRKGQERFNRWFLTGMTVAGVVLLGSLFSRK
Mcl1-Bid inh – disrupts binding of human Mcl-1 to Bid peptide; TR-FRET Mcl-1/Bid-Dy647 peptide binding, 1536-well; inhibition, % at 21.7 µM; actives 0.97% (n = 220,000); AID 1021;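 active = compounds that cut the binding signal by more than half at the single screening dose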;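 also: His-tagged Mcl-1 with europium anti-His antibody binding Bid BH3 peptide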
Mcl-1 Bim block – disrupts Bim peptide binding to human Mcl-1; Bead-based flow cytometry, Bim peptide-Mcl-1 binding; inhibition, % at 10 µM; actives 0.1% (n = 190,000); AID 1009; in the data active = inhibition above about 40%
Large screens that a line does not name were inactive.

COc1cc(CN2CCCC(C(=O)c3ccccc3SC)C2)cc(OC)c1 (centres undefined)	none
O=C(O)c1cc(C(=O)O)cc(-c2ccc(/C=c3/sc4nc5ccccc5n4c3=O)o2)c1	Mcl1-Noxa inh 54.1 (no result: MCL1-BIM inh, GLD-1 TGE inh, BCLXL inh)
CC(C)(C)c1ccc(C(=O)NCC(=O)N2CCCCCC2)cc1	none (no result: Mcl1-Noxa inh, Mcl1-Bid inh, Mcl-1 Bim block)
COc1ccc(/C=N\NC(=O)c2cc(O)c(O)c(O)c2)cc1CN1CCN(c2ccc(F)cc2)CC1	Mcl1-Noxa inh 70
C=CCOc1c(OC)cc(/C=N/Nc2cccc(C(=O)O)c2)c(Br)c1Br	Mcl1-Noxa inh 87.8, Mcl1-Bid inh 77.9
CCOC(=O)C1=C(O)/C(=C/c2cc(OC)c(O)c(OC)c2)SC1=Nc1ccc(OC)cc1	Mcl1-Noxa inh 75 (no result: MCL1-BIM inh, GLD-1 TGE inh, BCLXL inh)
COc1cc2[nH]c(=O)n(CCC(=O)N3CCN(c4cccc(C)c4C)CC3)c(=O)c2cc1OC	Mcl1-Bid inh 53.7
CCOc1ccc(N2C(=O)c3cccnc3C2Nc2ccc(F)cc2)cc1 (centres undefined)	Mcl1-Bid inh 83.6
O=C(O)C1CC=CCC1C(=O)NCc1ccc(Cl)c(Cl)c1 (centres undefined)	none (no result: Mcl1-Noxa inh, Mcl1-Bid inh, Mcl-1 Bim block)
COc1ccccc1C(=O)Nc1ccnn1C1CCN(C2CCSCC2)CC1	MCL1-BIM inh 41.6, BCLXL inh 42.2 (no result: Mcl1-Noxa inh, Mcl1-Bid inh, Mcl-1 Bim block)
Cc1cccc(N2CCN(C(=O)Cc3ccc(Br)cc3)CC2)c1C	Mcl1-Bid inh 61
COc1cc(/C=C/C(=O)Nc2cccc(S(=O)(=O)NC3=NCCCCC3)c2)ccc1OCC#N	none (no result: Mcl1-Noxa inh, Mcl1-Bid inh, Mcl-1 Bim block)
CCOC(=O)Nc1ccc2c(c1)N(C(=O)CCN(CC)CC)c1ccccc1S2=O (centres undefined)	none (no result: Mcl1-Noxa inh, Mcl1-Bid inh, Mcl-1 Bim block)
CN1C[C@@H]2C(c3ccccc3)C3(c4ccc(C#N)cc4)CC2(C3)[C@H]1c1ccccc1 (some centres undefined)	none (no result: Mcl-1 Bim block)
CN(CCCC[C@H](CNCc1ccc(-c2ccccc2)cc1)N1C[C@H](c2ccccc2)N(CCc2ccc(Cl)c(Cl)c2)C(=O)C1=O)Cc1ccc(-c2ccccc2)cc1	Mcl1-Bid inh 61 (no result: MCL1-BIM inh, GLD-1 TGE inh, BCLXL inh, Mcl-1 Bim block)
CCOc1ccccc1C(=O)NC1CC2CCCC(C1)N2Cc1nnnn1Cc1ccco1 (centres undefined)	none
COC(=O)CSc1nc(-c2ccc(C)cc2)c2c(c1C#N)CCCC2	Mcl1-Bid inh 61.5
Oc1ccccc1CNCCCN1CCOCC1	none (no result: Mcl1-Noxa inh, Mcl1-Bid inh, Mcl-1 Bim block)
O=C(CN1C(=O)c2ccccc2C1=O)Nc1cc(C(=O)O)cc(C(=O)O)c1	GLD-1 TGE inh 64 (no result: Mcl1-Noxa inh, Mcl1-Bid inh, Mcl-1 Bim block)
CC1(C)Cc2c(sc3ncn4c(=S)[nH]nc4c23)CO1	Mcl1-Noxa inh 67
Cc1ccc(C)c(N(CC(=O)NC2CCCC2)C(=O)c2cc3cc4cc(C)ccc4nc3s2)c1	none
COc1cc2c(cc1OC)-c1cc3ccc4c(c3c[n+]1CC2)OCO4	MCL1-BIM inh active, GLD-1 TGE inh 40, BCLXL inh 170
CC(NC(=O)C1CCCN1S(=O)(=O)c1cccc2nsnc12)c1ccccc1 (centres undefined)	none (no result: Mcl1-Noxa inh, Mcl1-Bid inh, Mcl-1 Bim block)
CCOc1ccccc1NC(=O)NCCN1CCCCC1	none (no result: Mcl1-Noxa inh, Mcl1-Bid inh, Mcl-1 Bim block)
CCN1CCN(Cc2c(O)ccc3c(=O)c(-c4ccccc4OC)coc23)CC1	none
CCCS(=O)(=O)NCc1ccc2c(c1)cc(C)n2C	none
CN(C)CCCNc1oc(-c2ccccc2)nc1C#N	Mcl1-Noxa inh 53
O=C(c1cnccn1)N1CCN(c2ccccc2F)CC1	Mcl-1 Bim block 57
CCOCCCN(C)C1CCN(S(=O)(=O)c2csc(C(N)=O)c2)CC1	none (no result: Mcl1-Noxa inh, Mcl1-Bid inh, Mcl-1 Bim block)
C[C@H](O)[C@H](O)[C@H]1CNc2nc(N)[nH]c(=O)c2N1	BCLXL inh 33 (no result: Mcl1-Noxa inh, Mcl1-Bid inh, Mcl-1 Bim block)
O=C1CCC/C(=N\NC(=O)c2ccc(COc3cccc4cccnc34)cc2)C1	GLD-1 TGE inh 49.3
CC(C)Oc1ccc(CN2CCCC(CO)(Cc3ccc(F)cc3)C2)cc1 (centres undefined)	MCL1-BIM inh 46, BCLXL inh 36 (no result: Mcl1-Noxa inh, Mcl1-Bid inh, Mcl-1 Bim block)
O=C(CN1CCN(C(=O)C2CCCO2)CC1)Nc1cc(C(F)(F)F)ccc1Cl (centres undefined)	none (no result: Mcl1-Noxa inh, Mcl1-Bid inh, Mcl-1 Bim block)
CCOC(=O)C1=C(C)OC(N)=C(C#N)C1c1cc2cc(C)ccc2nc1N1CCCCC1 (centres undefined)	BCLXL inh 32.8
CCC1Oc2ccc(C)cc2N(CC(=O)N(Cc2cccnc2)Cc2ccc(C)o2)C1=O (centres undefined)	Mcl1-Noxa inh 64, Mcl1-Bid inh 71
COc1ccc(NC(=S)NNc2ccc(S(=O)(=O)Nc3ccccc3C(=O)O)cc2[N+](=O)[O-])cc1	Mcl1-Noxa inh 87.6, Mcl1-Bid inh 72.8 (no result: Mcl-1 Bim block)
O=C(COC(=O)CNC(=O)c1ccc(Cl)cc1Cl)NC(=O)NC1CCCCC1	none (no result: Mcl1-Noxa inh, Mcl1-Bid inh, Mcl-1 Bim block)
CC(C)[C@H](NC(=O)Cc1ccccc1)C(=O)OCc1cc(=O)n2c(n1)sc1ccccc12	Mcl1-Noxa inh 76
Cc1ccc(-c2cn3nc(-c4ccccc4)c(-c4ccccc4)nc3n2)cc1	GLD-1 TGE inh 34 (no result: Mcl-1 Bim block)

Bioassay records: PubChem BioAssay, several laboratories
